From PubChem BioAssay
The list is not random: actives were taken first. Their share in the collection is about 4.3%.
CHOP inh – blocks CHOP induction under ER stress | CHO-K1 CHOP-promoter luciferase, tunicamycin-induced, 15-18 h | inhibition, % at 10 µM | 3.8% of 220,000 active;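 active = compounds that reduced the stress-induced luciferase reporter signal by more than about 70% of percent inhibition, limit read from the data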;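 note: 0% = tunicamycin plus vehicle and 100% = wells without tunicamycin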
CF NFkB block – inhibitors of cystic fibrosis induced NF-kB | KKLEB NF-kB-GFP reporter, PAF-induced, GFP fluorescence overnight | inhibition, % at 5 µM | 0.86% of 360,000 active;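 active = at least 50% inhibition at 5 µM, scaled per plate between neutral and stimulator controls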;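 note: PAF is a Pseudomonas aeruginosa culture filtrate used as stimulus; plate controls were PAF-stimulated DMSO wells for no effect and unstimulated DMSO wells for full effect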
KKLEB tox – CF airway cell cytotoxicity counter-screen. KKLEB CF airway cells viability, ATPlite luminescence, overnight; hits give low values; cells stimulated with P. aeruginosa culture filtrate. activity change (cytotoxicity), % at 5 µM. 0.36% of 360,000 active. AID 602141;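 active = corrected activity change at or below -50% at 5 µM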
TRPM1 prom inh – MITF TRPM1 promoter inhibition in SK-MEL-5 cells; SK-MEL-5 TRPM1 promoter luciferase, 24 h; inhibition, % at 12.5 µM; 0.83% of 330,000 active;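 active = mean inhibition across replicates of 60% or more, whatever share of single replicates reaches that level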
Peg3 promoter – reduces Peg3 promoter-driven luciferase expression in HeLa. HeLa PEG-Prom luciferase reporter, luminescence, overnight. inhibition, % at 20 µM. 1.7% of 360,000 active;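 active = inhibition of at least 50% at 20 µM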
HIF-2a inh – blocks HIF-2a reporter activity. 786-0 RCC cells HIF-2a reporter, luciferase luminescence, overnight. inhibition, % at 18.8 µM. AID 624352. 0.72% of 360,000 active;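 active = inhibition of the luminescence signal of 40% or more relative to plate controls, in a single-dose primary screen at 18.75 µM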
* = called active by the depositor.

`Oc1ccc(Br)cc1/C=N/NC(=S)NCCc1ccccc1` gave CF NFkB block 3, KKLEB tox -1, TRPM1 prom inh 6, Peg3 promoter 12 and HIF-2a inh -24.
For Cc1nc(NCCc2ccccc2)c2oc3ccccc3c2n1 the results were CHOP inh 76*, CF NFkB block 9, KKLEB tox -7, TRPM1 prom inh 15, Peg3 promoter -4 and HIF-2a inh -33.
Screening CCn1c(O)c(C2=c3ccccc3=NC2=O)c2cc(Br)ccc21 returned CHOP inh 23.
Screening COc1cc(C2CC(=O)Nc3ccccc3S2)cc(OC)c1OC (configuration not stated) returned CHOP inh 21, CF NFkB block -14, KKLEB tox -5, TRPM1 prom inh 8, Peg3 promoter 51* and HIF-2a inh 11.
Screening CCN(CC)CCCNC1=C(Cl)C(=O)c2ccccc2C1=O returned CHOP inh -29, CF NFkB block 65*, KKLEB tox -2, TRPM1 prom inh 110*, Peg3 promoter 18 and HIF-2a inh 84*.
O=C(NC(c1ccccc1)c1ccsc1)C1CCN(CCOc2ccc(Cl)cc2Cl)CC1 (configuration not stated) was read as CF NFkB block 8, KKLEB tox -31, Peg3 promoter 54* and HIF-2a inh -13.
COc1ccc(-c2cc3nc4n(c(=O)c3s2)CCCCC4)cc1 was read as CHOP inh -37, CF NFkB block -5, KKLEB tox -14, TRPM1 prom inh -57, Peg3 promoter -214 and HIF-2a inh -195.
Screening CCCSc1nc(C)c2cc(C)cc(C)c2n1 returned CHOP inh 63, CF NFkB block -2, KKLEB tox 0, TRPM1 prom inh -1, Peg3 promoter -9 and HIF-2a inh 9.
Screening CN(C)CCC(=O)C(Cc1ccccc1)c1ccccc1 (configuration not stated) returned CF NFkB block 20, KKLEB tox -5, TRPM1 prom inh -2, Peg3 promoter 89* and HIF-2a inh 14.
For COc1cccc(CN(C(=O)c2cccs2)C2CCS(=O)(=O)C2)c1 (configuration not stated) the results were CF NFkB block -8, KKLEB tox -13, TRPM1 prom inh -14, Peg3 promoter -8 and HIF-2a inh 6.
For C#CCOCCOCCOCCNc1nc(N2CCN(C(=O)CCCCCCCCCCNC(=O)[C@H](CCCCN)n3cc(CCO)nn3)CC2)nc(N2CCN(C(=O)CCCCCCCCCCNC(=O)[C@H](CCCN=C(N)N)n3cc(C[C@@H](C)CC)nn3)CC2)n1 the results were CF NFkB block -12, KKLEB tox 9, TRPM1 prom inh 77*, Peg3 promoter 13 and HIF-2a inh 20.
For Cc1ccc(-c2ccc(=O)[nH]n2)cc1 the results were CHOP inh 37, CF NFkB block 17, KKLEB tox 2, TRPM1 prom inh 18, Peg3 promoter 9 and HIF-2a inh -9.
Screening c1ccc(-c2cc3n(c2)CCc2ccccc2-3)cc1 returned CHOP inh -3, CF NFkB block 57*, KKLEB tox -11, TRPM1 prom inh 0, Peg3 promoter -132 and HIF-2a inh -30.
`COc1ccc(C(=O)NCc2nnc(SCC(=O)N3CCCC3)o2)cc1OC` gave CF NFkB block -1, KKLEB tox 12, TRPM1 prom inh -10, Peg3 promoter -6 and HIF-2a inh 5.
CC(C)(C)c1ccc(C(=O)NNC(=O)CNC(=O)c2cccs2)cc1 was read as CF NFkB block -9, KKLEB tox -22, TRPM1 prom inh -22, Peg3 promoter -50 and HIF-2a inh -64.
Screening CCOc1ccc(CCNC(=O)CSCC(=O)Nc2ccc(OC)cc2)cc1OCC returned CF NFkB block -6, KKLEB tox 3, Peg3 promoter -17 and HIF-2a inh -17.
`Cc1ccc(S(=O)(=O)Nc2ccc3c4c(cccc24)CC3)c(C)c1` gave CF NFkB block 15, KKLEB tox -3, TRPM1 prom inh 13, Peg3 promoter 29 and HIF-2a inh 11.
For CCn1cc(CNCc2cn(C)nc2-c2ccc(C3CCCCC3)cc2)cn1 the results were CHOP inh 3, CF NFkB block -5, KKLEB tox 8, TRPM1 prom inh 4, Peg3 promoter 68* and HIF-2a inh 2.
`Cc1ccc(O)c(CNCCNCc2cc(C)ccc2O)c1` gave CF NFkB block 11, KKLEB tox -13, TRPM1 prom inh -4, Peg3 promoter 29 and HIF-2a inh 10.
For Oc1ccc(Br)cc1/C=N/n1cnc2ccccc21 the results were CHOP inh 74*, CF NFkB block -17, KKLEB tox 27, TRPM1 prom inh -25, Peg3 promoter -242 and HIF-2a inh -361.
Cc1cccc(C(=O)NNC(=O)Nc2ccccc2)c1 was read as CHOP inh 8, CF NFkB block -5, KKLEB tox -7, TRPM1 prom inh 18, Peg3 promoter 6 and HIF-2a inh 15.
For CC(C)[C@H](CO)NC(=O)[C@H]1O[C@@H](n2ccc(=O)[nH]c2=O)[C@H](O)[C@@H]1O the results were CF NFkB block -2, KKLEB tox 7, Peg3 promoter -7 and HIF-2a inh 3.
O=C(/C=C/c1ccc(Cl)cc1)c1ccc([N+](=O)[O-])o1 was read as CF NFkB block 96*, KKLEB tox -48, TRPM1 prom inh 98*, Peg3 promoter 107* and HIF-2a inh 49*.
C=C1CCN(c2ccc(C(=O)NCc3ccc(OC)cc3)cc2[N+](=O)[O-])CC1 was read as CF NFkB block -8, KKLEB tox -3, TRPM1 prom inh 1, Peg3 promoter 0 and HIF-2a inh -19.
Screening CNc1cc(CSc2ccc(Cl)cc2)nc(C)n1 returned CHOP inh -15, CF NFkB block 11, KKLEB tox 7, TRPM1 prom inh -78, Peg3 promoter -216 and HIF-2a inh -229.
Screening COC(=O)[C@@]1(Cc2ccccc2)[C@H]2C(=O)N(C)C(=O)[C@H]2[C@H]2CN=C(SC)N21 returned CF NFkB block 1, KKLEB tox 14, TRPM1 prom inh -6, Peg3 promoter -7 and HIF-2a inh 2.
OCc1cn(-c2ccccc2)nc1-c1ccc(-c2nn(-c3ccccc3)cc2CO)cc1 was read as CHOP inh 88*, CF NFkB block 11, KKLEB tox 5, TRPM1 prom inh 9, Peg3 promoter 19 and HIF-2a inh 11.
Screening CCCc1nnc(SCC(=O)O)n1CC returned CHOP inh -3, CF NFkB block 12, KKLEB tox 0, TRPM1 prom inh -3, Peg3 promoter 9 and HIF-2a inh 20.
